# Screening results deposited in PubChem BioAssay by The Scripps Research Institute Molecular Screening Center.
# Most compounds without a hit are left out; they make up all but 4.8% or so of the library.
# DAX1 inh-1: DAX1 (NR0B1) inhibitors on StAR promoter, primary screen, cell-based, luminescence, SF-1 (NR5A1), full-length DAX-1; HEK293T StAR-luciferase reporter, SF-1/DAX-1 repression relief; AID 652010, 2013; hit rate 1.1% among 370,000; inhibition, % at 6.8 µM;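 active means inhibition above the mean over all tested compounds plus 3 SD, cut at about 3.6% in these data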;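 further: 0% = DAX-1 cells with DMSO and 100% = cells lacking DAX-1 with DMSO; higher inhibition means more luminescence from relief of DAX-1 repression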
# SMARCA2 activ: SMARCA2 (BRM) function activators, primary screen, cell-based, luminescence, high throughput; MG213 cells, MMTV-luciferase reporter, dexamethasone, overnight; activation, % at 9.1 µM; hit rate 1% among 370,000; AID 652017, 2013; in the data active means activation above about 7.8%;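 further: 0% = vehicle wells and 100% = reference activator wells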
# hcDAF-12 act: H. contortus DAF-12 nuclear receptor activators, primary screen, cell-based, luminescence, HEK293, lit1-tk-luc reporter. HEK293 hcDAF-12 lit1-tk-luc reporter; 0% DMSO, 100% Δ7-dafachronic acid. activation, % at 6.8 µM. hit rate 1.4% among 370,000;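 active means activation above the mean of all tested compounds plus 3 SD, cut at about 5.5% in these data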;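 further: 100% = response to 3 µM Δ7-dafachronic acid high control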
# ssDAF12 agonist: S. stercoralis DAF-12 nuclear receptor activators, primary screen, cell-based, luminescence, HEK293, GRIP1 co-expression, lit1-tk-luc; Nuclear hormone receptor DAF-12 (Strongyloides stercoralis); hit rate 1% among 370,000; HEK293 ssDAF-12/GRIP1 lit1-tk-luc reporter; % of 3 µM dafachronic acid response; activation, % at 6.8 µM;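 active means activation above the mean over all tested compounds plus 3 SD, cut at about 0.9% in these data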;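 further: 0% = DMSO-only wells and 100% = 3 µM delta7-dafachronic acid wells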
# hgDAF12 agonist: H. glycines DAF-12 receptor agonists, primary screen, cell-based, luminescence, HEK293, GAL4 fusion, UAS-luciferase; Nuclear hormone receptor DAF-12 (Heterodera glycines), GAL4 fusion; HEK293 GAL4-hgDAF12 UAS-luciferase reporter, agonist luminescence; normalized to butyrate control; activation, % at 6.8 µM; hit rate 1.8% among 370,000; AID 687014, 2013;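 active means activation above a cutoff set at the mean of all screened compounds plus 3 SD, cut at about 10% in these data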;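 further: 0% = DMSO wells and 100% = sodium butyrate wells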
# DAX1 inh-2: DAX1 (NR0B1) inhibitors, primary screen, cell-based, HEK293, Gal4-DAX1, luciferase luminescence | Nuclear receptor subfamily 0 group B member 1 (Homo sapiens), P51843 | HEK293 Gal4-DAX1 luciferase reporter | inhibition, % at 6.75 µM | hit rate 0.99% among 340,000;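 active means inhibition above the mean over all tested compounds plus 3 SD, cut at about 4.2% in these data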;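 further: 0% = DAX1-transfected cells with DMSO and 100% = empty-vector control cells with DMSO; inhibition shows as a rise in luminescence from relieved DAX1 repression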
# Target sequence (P51843 207-470 limits assumed): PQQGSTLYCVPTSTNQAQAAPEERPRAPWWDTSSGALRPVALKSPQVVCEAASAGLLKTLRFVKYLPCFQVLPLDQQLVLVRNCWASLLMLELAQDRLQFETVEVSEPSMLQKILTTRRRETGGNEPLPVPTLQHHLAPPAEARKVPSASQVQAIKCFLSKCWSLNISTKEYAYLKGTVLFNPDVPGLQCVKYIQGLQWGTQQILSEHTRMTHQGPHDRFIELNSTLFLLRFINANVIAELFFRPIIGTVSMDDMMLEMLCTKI
# Active calls of the source: *.
SMILES,DAX1 inh-1,SMARCA2 activ,hcDAF-12 act,ssDAF12 agonist,hgDAF12 agonist,DAX1 inh-2
O=C(NC(=S)Nc1cccnc1Cl)c1ccc(F)cc1,1,3,4,0,9,5.4*
O=C(NCc1ccc(F)cc1)c1cnc2n(c1=O)CCS2,0,-2,1,-1,0,4
Cc1ccc2nc(Nc3nc(-c4ccccc4)cc(=O)[nH]3)nc(C)c2c1,0,-2,1,-1,1,2
COc1ccc(/C=N/Nc2nc3ccccc3[nH]2)c(OC)c1OC,0,-4,-3,-3,-4,7.5*
CCN(CC)C(=O)CCSc1nnc(-c2ccncc2)o1,0,-2,4,-1,-2,0
COc1ccc(C(c2c(NC(C)=O)sc3c2CCCC3)N2CCN(CCO)CC2)cc1OC (centres undefined),-1,0,0,-1,-4,0
CN1CCN(C(=S)c2ccc(-c3cccc(Cl)c3Cl)o2)CC1,3,3,4,0,12*,2
CCOC(=O)c1cn2nc(Oc3ccc(NC(C)=O)cc3)ccc2n1,0,0,-1,1,1,4.9*
CC(C)Cc1cc(C(=O)Nc2ccc(Br)cc2)no1,2,0,2,0,4,2
COc1ccc(C2C(C(=O)NCCN(C)C)c3ccccc3C(=O)N2C)cc1OC (centres undefined),-2,-1,-1,-1,1,4.6*
CCCc1nnc(SCC(=O)N2CCCCC2C)n1CC (centres undefined),0,1,0,-1,-1,1
CCN1CCN(c2ccc(S(=O)(=O)N3CCCCC3)cc2NC(=O)C(C)Oc2ccc(F)cc2)CC1 (centres undefined),1,-5,0,-1,1,-1
Cc1nc(NS(=O)(=O)c2ccccc2)sc1C(C)(C)C,0,-3,3,-2,-4,2
CCN(CC)C(=O)Cn1cc(S(=O)(=O)CC(=O)Nc2ccc3c(c2)OCCO3)c2ccccc21,0,1,0,2.0*,2,1
O=C(O)/C=C/c1cn(-c2ccccc2)nc1-c1ccccc1,0,-4,1,-1,0,2
Cc1ccc(C(=O)N2CCCc3ccccc32)c(F)c1F,0,4,-1,-1,0,0
Nc1ccc(NC(=O)c2cccs2)cc1,1,-4,-1,-2,-1,0
O=C(Nc1nc2ccccc2[nH]1)c1ccccc1O,2,6,4,1.2*,11*,1
O=C(COC(=O)c1cccc(S(=O)(=O)N2CCCC2)c1)Nc1ccccc1Cl,1,-1,1,-2,4,1
COc1ccccc1CCNC(=O)c1ccccc1SCC(=O)N1CCCC1,-1,-4,-1,-2,0,0
O=C(O)c1cc(-c2cc3ccccc3o2)nn1-c1ccccc1,0,0,5.8*,2.5*,2,1
O=C(NCc1cccnc1)Nc1ccccc1,0,2,1,1.0*,2,0
CCC(C)(C(=O)NC1CCCCC1)N(Cc1cccs1)C(=O)c1ccc(=O)[nH]c1 (centres undefined),-1,-4,0,-1,-1,4.7*
COc1ccc(-c2cc3c(=O)n(CC(=O)NCCCN4CCC(N5CCCCC5)CC4)ncn3n2)cc1,-14,5,4,0,10,2
COc1cccc(/C=C2\SC(=S)N(N3C(=O)CCCC3=O)C2=O)c1,0,-5,-1,-1,0,5.7*
Cc1cc(C)c2c(N)c(C(=O)Nc3ccccc3F)sc2n1,2,3,2,-1,11*,5.3*
O=C(CC1C(=O)OCN1C(=O)OCc1ccccc1)OCC(=O)c1ccccc1 (centres undefined),0,1,0,0,-1,4.9*
CCCC(=O)OCC(=O)Nc1ccc2c(c1)OCO2,-2,-3,0,-1,1,0
